Drawing on PubChem BioAssay AID1645854 (Buhrlage Lab, Dana-Farber Cancer Institute and Novartis …, 2021), this text covers inhibition for 32 compounds.

Out of some 47,000 compounds screened, about 140 (0.3%) were called active. This is one part of a sample in which actives are shown more often than they occur. Values without a mark were called inactive. Rule as the data show it: active = inhibition above about 30%; inactive = the rest.

For this assay, the target named is Ubiquitin carboxyl-terminal hydrolase 7 (Homo sapiens) (UniProt Q93009). In words: inhibitors of human USP7 deubiquitinase (AID 1645854). Particulars: purified USP7, Ub-rhodamine cleavage fluorescence; at 20 µM; active compounds read high.
Ubiquitin carboxyl-terminal hydrolase 7 (Homo sapiens), sequence (Q93009 whole entry, looked up): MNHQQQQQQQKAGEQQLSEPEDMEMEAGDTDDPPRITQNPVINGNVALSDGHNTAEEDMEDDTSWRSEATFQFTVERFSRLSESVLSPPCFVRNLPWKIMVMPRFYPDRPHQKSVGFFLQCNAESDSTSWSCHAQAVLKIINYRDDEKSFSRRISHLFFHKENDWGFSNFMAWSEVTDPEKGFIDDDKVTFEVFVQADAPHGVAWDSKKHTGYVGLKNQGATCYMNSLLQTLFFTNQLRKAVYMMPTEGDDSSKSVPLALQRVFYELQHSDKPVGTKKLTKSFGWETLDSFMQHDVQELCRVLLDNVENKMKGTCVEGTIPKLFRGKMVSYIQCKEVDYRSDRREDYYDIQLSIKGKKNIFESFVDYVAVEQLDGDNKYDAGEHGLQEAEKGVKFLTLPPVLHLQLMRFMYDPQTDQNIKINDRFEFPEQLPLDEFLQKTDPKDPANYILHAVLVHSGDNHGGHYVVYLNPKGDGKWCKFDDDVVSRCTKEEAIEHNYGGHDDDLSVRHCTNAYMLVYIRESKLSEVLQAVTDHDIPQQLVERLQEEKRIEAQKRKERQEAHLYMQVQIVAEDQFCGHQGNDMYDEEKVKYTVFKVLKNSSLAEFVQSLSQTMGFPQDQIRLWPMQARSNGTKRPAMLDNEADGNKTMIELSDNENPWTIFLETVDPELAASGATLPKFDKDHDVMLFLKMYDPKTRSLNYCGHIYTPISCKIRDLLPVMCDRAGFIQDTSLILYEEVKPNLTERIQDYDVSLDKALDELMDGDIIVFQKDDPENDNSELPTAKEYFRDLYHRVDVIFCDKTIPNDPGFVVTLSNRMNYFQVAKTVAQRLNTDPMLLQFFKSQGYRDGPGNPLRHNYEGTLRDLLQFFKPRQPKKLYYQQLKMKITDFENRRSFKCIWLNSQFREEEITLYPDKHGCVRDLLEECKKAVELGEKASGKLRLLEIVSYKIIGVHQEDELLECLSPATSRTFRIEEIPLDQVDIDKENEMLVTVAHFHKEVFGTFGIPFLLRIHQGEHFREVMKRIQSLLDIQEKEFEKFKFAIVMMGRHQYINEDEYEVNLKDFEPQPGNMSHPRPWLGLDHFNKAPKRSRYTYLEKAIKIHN
With `CCOC(=O)C1(C)C=C(Nc2ccc(C(=O)O)c(O)c2)C(=O)N1c1ccccc1` (configuration not stated), the inhibition – broadly, the relative decrease from the control value, in per cent – is -4.45%.

For the compound `CSc1cccc(NC(=O)CC(=O)Nc2ccc3nc4n(c(=O)c3c2)CCCCC4)c1`, the inhibition was 1.86%.

As to `Cc1c(S(=O)(=O)Nc2ccccc2F)cc(C(=O)N2CCCCC2)n1C`, the inhibition is 5.73%. In the case of `Cc1cc(C)n2nc(C(=O)N3CCCC(Cc4[nH]ncc4C)C3)cc2n1` (configuration not stated), the inhibition is -0.00929%. As to `CCCN1CCN(Cc2nc3nc(C)cc(N4CCCC4)n3n2)CC1`, the inhibition was 0.57%. As to `COc1ccc(-c2cnc(N(C)C)nc2C2CCCCN2)cc1` (configuration not stated), the inhibition was -4.92%. For `Cn1c(CNC(=O)c2cn3ccccc3n2)nc2ccccc21`, the inhibition is -4.22%. In the case of `CC1(C)Cc2c(c(-c3ccco3)nc3sc4c(SCCCc5ccccc5)ncnc4c23)CO1`, the inhibition was 56.7% (active). Consider `COc1ccc(CC(=O)N2CCC3(CC2)OC(C(=O)NCC(C)C)Cn2ccnc23)cc1` (configuration not stated), for which the inhibition is -0.841%. With `CCCN(C(=O)c1cccc2c1SCCC2=O)c1ccc(F)cc1`, the inhibition is -4.01%. For `Cc1cc(CN2CCN(S(C)(=O)=O)CC(C(=O)N(C)C)C2)no1` (configuration not stated), the inhibition is 0.0126%. Take `COc1c2c(cc3c1C(c1nnnn1-c1ccc(C)cc1C)N(C)CC3)OCO2` (configuration not stated): the inhibition is 10.7%.

On to `OCCN1CCN(CC(O)COCCOc2ccc(Cl)cc2)CC1` (configuration not stated), for which the inhibition was 6.76%.

On to `CN1CCN(c2ccc(CNS(=O)(=O)c3cccc(F)c3)cc2)CC1`, for which the inhibition was 3.64%. `O=C(NCc1cccnc1)c1cc(-c2ccncc2)n(-c2ccc(F)cc2)n1`: the inhibition is 0.279%.

As to `COCCNc1nn2c(-c3ccc4ccccc4c3)cnc2s1`, the inhibition was 1.48%. Under `COCCN1C(=O)Cc2c(C)nc(C3(C)CCCN(c4ccnc(C)n4)C3)nc21` (configuration not stated) stands -0.762%. Under `COc1ccccc1CN1C[C@@H]2C[C@@H](O)CN2C[C@@H]1Cc1ccccc1` stands -13%. Under `CCc1ccc(-n2nnc(C(=O)Nc3nnc(CC)s3)c2C)cc1` stands 0.00527%; under `C=C1Nc2ccccc2C(=O)N1c1cccc(NC(=O)c2ccc(F)cc2)c1`, 1.49%. Consider `O=C(c1cccc(F)c1)N1CCN(Cc2cc(=O)c3ccccc3[nH]2)CC1`, for which the inhibition was 2.84%. Consider `CC12CCN(CCC(F)(F)F)CCN1C(=O)N(Cc1ccccn1)C2=O` (configuration not stated), for which the inhibition is -2.02%. `O=C(CCN1CCOC(Cn2cncn2)C1)N1CCCCC1` (configuration not stated): the inhibition is 1.57%.

For `COc1cccc(CC(NC(C)=O)C(=O)NC2CCN(C(=O)C3CCCCC3)CC2)c1` (configuration not stated), the inhibition is 5.13%.

As to `CSc1ncnc2c1sc1nc(-c3ccccc3)c3c(c12)CC(C)(C)OC3`, the inhibition is 4.67%. Take `CCOc1ccccc1C1C2=C(CC(C)(C)CC2=O)Nc2ccccc2N1C(=O)c1ccccc1` (configuration not stated): the inhibition is -4.8%. Under `O=C(Nc1ccc(F)cc1F)c1csc2c1CCCCC2` stands 3.29%. Consider `Cc1cnn(CC(=O)N2CCCCCC2c2ccncc2)c1` (configuration not stated), for which the inhibition is -1.92%.

For the compound `Cc1nnc(-c2cnn(C)c2N)n1CC1CCCO1` (configuration not stated), the inhibition is -0.964%. As for `COc1ccc(CC(=O)N2CCCCC2c2ccc3c(=O)n(C)c(=O)n(C)c3n2)cc1` (configuration not stated), the inhibition is 0.092%. `CCOC(=O)Nc1cc(C)nn1-c1ncnc2c1cnn2-c1ccc(F)cc1`: the inhibition was 0.0906%. Under `Cc1nn(CC(=O)c2cc(C)n(-c3ccc4c(c3)OCO4)c2C)c(C)c1[N+](=O)[O-]` stands -2.39%.
